This passage reports activation, inhibition and activity results from PubChem BioAssay.

This is one part of the list. The source made the active and inactive calls. Unless noted, no stated cut-off is given here; in the data, active means activation above about 33%; inactive means the rest.

Assay [1] can be described thus: PERK-eIF2a-CHOP pathway stimulators, retested – cell-based, CHO-CHOP luciferase reporter, single concentration, confirmation (AID 463112).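 Further: 0% = DMSO wells and 100% = tunicamycin 10 µg/mL wells.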 To be noted: CHO-CHOP cells, CHOP-luciferase reporter luminescence; at 10 µM; stronger effect = higher value; percent of tunicamycin response, DMSO as zero.
A short description of assay [2]: Brca1-Bard1 BiLC signal decrease – luminescence, single concentration, counter-screen for Mdm2/MdmX interaction inhibitor project, confirmation (AID 504668; call rule not given here). To be noted: Brca1/Bard1 bimolecular luciferase complementation counterscreen, at 8 µM, stronger effect = higher value.
Assay [3] deals with Sentrin-specific protease 8 (Homo sapiens) (UniProt Q96LD8). Kind of assay: human SENP8 peptidase blockers, hit retest – biochemical, luminescence, single concentration, confirmation (AID 488912;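 active means mean inhibition across replicates above about 50%, limit read from the data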). Particulars: Recombinant SENP8, Z-RLRGG-aminoluciferin luminescence, 60 min; at 12.5 µM; stronger effect = higher value.
Chain of Sentrin-specific protease 8 (Homo sapiens) (Q96LD8 whole entry, looked up, the tested form may be a part): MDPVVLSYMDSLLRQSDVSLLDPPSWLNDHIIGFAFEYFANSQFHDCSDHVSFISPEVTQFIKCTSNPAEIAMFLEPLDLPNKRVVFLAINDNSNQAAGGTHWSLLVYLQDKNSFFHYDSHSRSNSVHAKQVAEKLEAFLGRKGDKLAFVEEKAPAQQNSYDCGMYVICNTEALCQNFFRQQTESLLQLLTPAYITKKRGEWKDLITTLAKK
Assay [4] deals with Sentrin-specific protease 6 (Homo sapiens) (UniProt Q9GZR1). Kind of assay: inhibition of human SENP6 catalytic domain – biochemical, luminescence, single concentration, confirmation (AID 488915;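 active means mean inhibition above about 50% in the one-dose retest, limit read from the data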). To be noted: recombinant SENP6, Z-RLRGG-aminoluciferin luminescence; at 12.5 µM; stronger effect = higher value.
Chain of Sentrin-specific protease 6 (Homo sapiens) (Q9GZR1 628-1112 limits assumed): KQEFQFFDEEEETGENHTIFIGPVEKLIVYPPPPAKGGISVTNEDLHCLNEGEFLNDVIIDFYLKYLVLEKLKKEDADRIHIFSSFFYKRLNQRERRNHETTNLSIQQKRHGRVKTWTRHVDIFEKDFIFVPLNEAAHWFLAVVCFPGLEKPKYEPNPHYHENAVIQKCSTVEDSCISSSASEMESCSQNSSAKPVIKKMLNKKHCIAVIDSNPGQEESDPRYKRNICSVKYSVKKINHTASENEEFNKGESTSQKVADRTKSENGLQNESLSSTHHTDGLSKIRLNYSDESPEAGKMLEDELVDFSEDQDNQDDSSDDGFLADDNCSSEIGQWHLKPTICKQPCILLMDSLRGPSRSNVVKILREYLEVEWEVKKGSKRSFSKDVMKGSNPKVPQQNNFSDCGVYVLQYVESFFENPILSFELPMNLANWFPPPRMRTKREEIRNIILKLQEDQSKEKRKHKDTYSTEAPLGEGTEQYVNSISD
For assay [5], the target named is Sentrin-specific protease 7 (Homo sapiens) (UniProt Q9BQF6). The experiment in a line: human SENP7 peptidase blockers, hit retest – biochemical, luminescence, single concentration, confirmation (AID 488917;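 active means mean inhibition above about 50% in the one-dose retest, limit read from the data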). Particulars: recombinant SENP7, Z-RLRGG-aminoluciferin luminescence, 40 min; at 12.5 µM; stronger effect = higher value.
Chain of Sentrin-specific protease 7 (Homo sapiens) (Q9BQF6 706-1050 limits assumed): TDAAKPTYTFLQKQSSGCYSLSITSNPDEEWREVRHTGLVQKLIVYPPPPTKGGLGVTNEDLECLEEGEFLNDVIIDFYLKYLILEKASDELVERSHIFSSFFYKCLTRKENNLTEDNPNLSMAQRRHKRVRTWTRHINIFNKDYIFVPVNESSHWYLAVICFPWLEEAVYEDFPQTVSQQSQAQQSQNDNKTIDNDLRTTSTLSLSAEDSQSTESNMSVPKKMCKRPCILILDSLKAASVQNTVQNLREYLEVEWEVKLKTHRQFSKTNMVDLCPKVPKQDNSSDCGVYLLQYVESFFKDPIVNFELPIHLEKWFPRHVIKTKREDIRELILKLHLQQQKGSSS
In assay [6] the target is Caspase-3 (Homo sapiens) (UniProt P42574). Kind of assay: human caspase-3 activity blockade, out-of-family – biochemical, single concentration, selectivity assay for SENP inhibitor project, confirmation (AID 488918;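 active means mean inhibition above about 50%, limit read from the data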;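 further: plate controls were enzyme with DMSO for no effect and wells without caspase-3 for full effect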). Particulars: purified caspase-3, Z-DEVD-aminoluciferin luminescence, 60 min; at 12.5 µM; stronger effect = higher value.
Chain of Caspase-3 (Homo sapiens) (P42574 28-227 limits assumed): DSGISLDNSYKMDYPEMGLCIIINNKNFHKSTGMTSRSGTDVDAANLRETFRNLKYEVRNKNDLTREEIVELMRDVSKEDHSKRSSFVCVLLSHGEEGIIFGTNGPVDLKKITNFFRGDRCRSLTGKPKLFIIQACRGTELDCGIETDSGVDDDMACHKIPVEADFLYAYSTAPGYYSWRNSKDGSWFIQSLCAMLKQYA
Assay [7] in a line: Ultra-Glo luciferase signal interference – biochemical, single concentration, SENP8 reaction pre-completed, artefact control for SENP inhibitor project, confirmation (AID 488919;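 active means mean inhibition above about 50% when retested at one dose, limit read from the data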;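 further: plate controls were DMSO wells with completed reaction for no effect and substrate without enzyme for full effect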). To be noted: Pre-incubated SENP8/Z-RLRGG-aminoluciferin, luciferase luminescence interference; at 12.5 µM; stronger effect = higher value.
Assay [8] is described as follows: NF-kB reporter suppression in CF airway cells – cell-based, GFP fluorescence, single concentration, confirmation (AID 602472; in the data active means inhibition above about 40%;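 further: stimulus PAF is a Pseudomonas aeruginosa filtrate and not platelet activating factor; plate controls were DMSO wells with stimulus for no effect and unstimulated DMSO wells for full effect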). To be noted: KKLEB CF airway cells, PAF-induced NF-kB-GFP fluorescence, overnight; at 5 µM; stronger effect = higher value.
The target of assay [9] is Protein Mdm4 (Homo sapiens) + E3 ubiquitin-protein ligase Mdm2 (Homo sapiens) (UniProt O15151+Q00987). The experiment in a line: human Mdm2/MdmX binding disruption – cell-based, luminescence, single concentration, set 2, confirmation (AID 504601;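 active means mean inhibition of the luminescence signal across two replicates at or above 26 percent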). Particulars: SaOS-2 split-luciferase Mdm2/MdmX complementation, at 8 µM, stronger effect = higher value.
Chain of Protein Mdm4 (Homo sapiens) + E3 ubiquitin-protein ligase Mdm2 (Homo sapiens) (O15151 whole entry, looked up): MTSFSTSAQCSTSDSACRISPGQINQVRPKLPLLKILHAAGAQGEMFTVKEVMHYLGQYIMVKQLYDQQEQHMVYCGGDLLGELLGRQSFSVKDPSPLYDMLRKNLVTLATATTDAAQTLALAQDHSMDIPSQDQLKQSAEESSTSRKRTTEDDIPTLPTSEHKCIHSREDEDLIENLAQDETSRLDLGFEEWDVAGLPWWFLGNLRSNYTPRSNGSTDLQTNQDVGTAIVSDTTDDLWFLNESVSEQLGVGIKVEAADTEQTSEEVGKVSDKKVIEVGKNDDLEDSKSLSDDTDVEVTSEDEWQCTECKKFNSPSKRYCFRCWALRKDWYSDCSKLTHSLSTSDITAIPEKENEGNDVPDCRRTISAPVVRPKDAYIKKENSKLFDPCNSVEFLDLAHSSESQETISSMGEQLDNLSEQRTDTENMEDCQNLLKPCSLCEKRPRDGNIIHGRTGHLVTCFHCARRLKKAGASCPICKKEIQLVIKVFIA
Chain of Protein Mdm4 (Homo sapiens) + E3 ubiquitin-protein ligase Mdm2 (Homo sapiens) (Q00987 whole entry, looked up): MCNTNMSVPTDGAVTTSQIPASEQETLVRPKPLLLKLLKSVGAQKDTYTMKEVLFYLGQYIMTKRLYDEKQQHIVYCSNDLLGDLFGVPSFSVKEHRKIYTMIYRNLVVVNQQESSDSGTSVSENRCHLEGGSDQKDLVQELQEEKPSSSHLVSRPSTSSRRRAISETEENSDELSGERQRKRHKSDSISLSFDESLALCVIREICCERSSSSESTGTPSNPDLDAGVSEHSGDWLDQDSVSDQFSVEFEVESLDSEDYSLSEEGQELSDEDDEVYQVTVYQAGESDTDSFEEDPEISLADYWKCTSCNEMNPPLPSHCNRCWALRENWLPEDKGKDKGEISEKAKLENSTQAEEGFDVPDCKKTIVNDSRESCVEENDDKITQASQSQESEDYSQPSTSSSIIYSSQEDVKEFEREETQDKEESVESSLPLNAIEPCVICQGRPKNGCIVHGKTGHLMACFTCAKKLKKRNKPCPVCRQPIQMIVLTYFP
A short description of assay [10]: HIF-2a driven luciferase blockers, single dose – luminescence, 786-0 RCC cells, confirmation (AID 651580;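 active means mean inhibition across four replicates of at least 40 percent at the single tested concentration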). Particulars: HIF-2a luciferase reporter luminescence, overnight, at 18.8 µM, stronger effect = higher value.
Assay [11] in a line: HIF-1a luciferase reporter signal reduction – MiaPaCa-2 cells, single concentration, counter-screen for HIF-2a inhibitor project, confirmation (AID 651589;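 active means mean inhibition of the reporter signal across four replicates at the single tested dose of 50% or more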). Particulars: MiaPaCa-2 HIF-1a luciferase reporter, desferoxamine, overnight; at 18.8 µM; stronger effect = higher value.
The nature of assay [12]: NFkB reporter suppression in cystic fibrosis bronchial cells – cell-based, uHTS hits, panel, cytotoxicity readout, dose response (AID 624344). To be noted: CF bronchial epithelial cells, PAF-induced NFkB reporter inhibition, with PAF, run 1; at 79 µM (top of the series) unless noted.
Assay in assay [13]: as above
To be noted: CF bronchial epithelial cells, PAF-induced NFkB reporter inhibition, with PAF, run 2; at 79 µM (top of the series) unless noted.

The target in assay [14] is Tumor necrosis factor receptor superfamily member 10B (Homo sapiens) (UniProt O14763). The experiment in a line: viability loss of caspase-8 NB7 cells with TRAIL – with/without TRAIL, luminescence panel, confirmation (AID 651596; in the data active means activity above about 50%). Particulars: NB7 neuroblastoma + caspase-8, TRAIL sensitization, NB7 Caspase-8, with TRAIL, mean of runs, at 10 µM, stronger effect = higher value.
Chain of Tumor necrosis factor receptor superfamily member 10B (Homo sapiens) (O14763 whole entry, looked up): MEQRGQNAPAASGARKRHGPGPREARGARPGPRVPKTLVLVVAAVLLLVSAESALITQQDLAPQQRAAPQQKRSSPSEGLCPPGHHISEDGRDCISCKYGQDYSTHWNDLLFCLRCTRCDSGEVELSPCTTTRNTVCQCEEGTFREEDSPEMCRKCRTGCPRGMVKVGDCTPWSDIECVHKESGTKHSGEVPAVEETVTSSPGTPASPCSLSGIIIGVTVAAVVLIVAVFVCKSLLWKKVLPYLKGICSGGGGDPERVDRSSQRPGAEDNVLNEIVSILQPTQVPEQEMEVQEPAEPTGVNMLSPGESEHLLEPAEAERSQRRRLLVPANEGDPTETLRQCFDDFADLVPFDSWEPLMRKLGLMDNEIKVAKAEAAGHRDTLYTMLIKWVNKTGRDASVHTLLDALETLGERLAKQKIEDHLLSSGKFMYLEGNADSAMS
Assay in assay [15]: as above
To be noted: NB7 neuroblastoma + caspase-8, without TRAIL, NB7 Caspase-8, without TRAIL, mean of runs, at 10 µM.

Consider `O=C1Nc2ccc(Br)cc2/C1=N/N=C/C1=C(N2CCOCC2)C(=C\c2ccccc2)/CC1`, for which the activation in assay [1] is 53.4% (active).
For the compound `CCc1ccc2c(c1)C1(NN=C(c3ccccc3)S1)C(=O)N2` (configuration not stated), in assay [1], the activation is 98.4% (active).
Consider `O=C1CC(c2cccc(Cl)c2)CC(O)=C1C=Nc1ccccc1` (configuration not stated), for which, in [1], the activation was 70.8% (active).
With `CC(C)(C)Nc1nc(-c2ccccn2)nc2ccccc12`, in assay [1], the activation was 20.4% (inactive). In addition, the inhibition in [2] was 23.3% (active).
For the compound `Nc1nc(CC(=O)CSc2ccc(Cl)cc2)nc(Nc2ccc(F)cc2)n1`, in assay [1], the activation is 40% (active). Further, the inhibition in assay [2] was 29.2% (active).
For `COc1cccc2sc(Nc3nc(C)c(C(C)=O)s3)nc12`, the activation in assay [1] was 58.5% (active). Moreover, the inhibition in [3] is 51.3% (active); in assay [4], 47.9% (inactive); in assay [5] it was 83.9% (active); in assay [6], 56.6% (active); in [7] it was 72.3% (active).
On to `S=C1SCN(CCN2CCOCC2)CN1Cc1ccccc1`, for which the activation in assay [1] was 102% (active).
As to `COc1ccccc1/C=N\Nc1cc(C)nc(-n2nc(C)cc2C)n1`, the activation in [1] is 38% (active).
Still for that read-out and setting: under `Nc1ccccc1SC(C[N+](=O)[O-])c1ccccc1` (configuration not stated) stands -9.65% (inactive).
In the case of `COc1ccc(C(C[N+](=O)[O-])n2nc(C)cc2C)cc1` (configuration not stated), in assay [1], the activation was 60% (active).
Regarding `Oc1c(CN2CCN(c3ccc(F)cc3)CC2)cc(Cl)c2cccnc12`, the activation in [1] is 196% (active). The inhibition in [2] is 25.7% (active).
With `Cc1cc(C(=O)CCl)c(C)n1CC1COc2ccccc2O1` (configuration not stated), in assay [1], the activation was 60.3% (active).
As to `CC1(C)CCSC(/C=C/c2ccccc2)=N1`, the activation in [1] was 68% (active). The inhibition is 30.5% (active) in [2] and -24.9% (inactive) in assay [8].
Consider `COc1ccc2c(c1OC)C(=O)OC2Nc1nc(-c2ccccc2)cs1` (configuration not stated), for which the activation in assay [1] was 29.9% (inactive). Also, the inhibition in assay [9] was 103% (active); in assay [8], 106% (active); in assay [10] it was 26% (inactive); in assay [11] it was 105% (active); in [12] it was 109%; in assay [13], 103%.
As to `CCCCCC(=O)Nc1ccc(C(=O)N/N=C/c2ccc([N+](=O)[O-])cc2)cc1`, in [1], the activation was 79% (active).
As to `C=CS(=O)c1sc(Cl)c(N2CCOCC2)c1[N+](=O)[O-]` (configuration not stated), in [1], the activation was -10.6% (inactive).
On the same count and under the same terms, under `COc1ccc(C(=O)NCC(=O)N/N=C/c2ccc([N+](=O)[O-])o2)cc1OC` stands 35.6% (active); under `CC1CC2=C(CC1/C=N/NC(N)=S)C(C)(C)CCC2` (configuration not stated), 29.4% (inactive).
Take `CSc1nc(-c2ccccc2)nc(C(Cl)Cl)n1`: the activation in assay [1] was 28.5% (inactive). The inhibition is 97.7% (active) in assay [9], 59.7% (active) in [10] and 105% (active) in assay [11].
With `Cc1c(NC(=O)CSc2cccc3cccnc23)c(=O)n(-c2ccccc2)n1C`, in [1], the activation was 123% (active).
`CCCc1cc(=S)n2c([nH]c3ccccc32)c1C#N`: the activation in [1] was -0.45% (inactive).
`CS(=O)(=O)N(Cc1ccccc1)c1ccc(C(=O)NN=C2CCCCCC2)cc1`: the activation in [1] was -1.8% (inactive).
In the case of `COC(=O)c1ccc(C(=O)Nc2cc(Cl)ccc2Cl)cc1NC(=O)c1ccccc1C`, the activation in assay [1] is 10.6% (inactive).
On to `Cc1cccc(-n2ncc(Cl)c(Cl)c2=O)c1`, for which the activation in assay [1] was 29.5% (inactive). Further, the inhibition in [10] is 26.4% (inactive); in assay [11], 101% (active). The activity in assay [14] was determined as 99.6%; in assay [15], 99.7%.
With `COc1cc(C#Cc2ccc3cc(CCCO)oc(=O)c3c2)cc(OC)c1`, the inhibition in assay [3] is 56.9% (active); in assay [4], 72.2% (active); in assay [5] it was 86.6% (active); in [6], 42.7% (inactive); in [7] it was 15.2% (inactive).
